GPR151 activ: activators of human GPR151, primary screen, cell-based, PathHunter beta-arrestin, luminescence; G-protein coupled receptor 151 (Homo sapiens), Q8TDV0; PathHunter beta-arrestin GPR151 cells; activation, % at 11.2 µM; 650,000 tested, 1% active; in the data active = activation above about 4.9%
FBW7 act: FBW7 E3 ligase activators, primary screen, biochemical, AlphaScreen, human. 650,000 tested, 0.13% active. AlphaScreen FBW7–phospho-cyclin E peptide binding, activator screen. normalized activity (activation), % at 26.1 µM. AID 1259310, 2017; in the data active = normalized activity above about 1.9%;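 note: purified mutant Fbw7 with reduced substrate affinity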
TEAD-YAP block: TEAD-YAP interaction inhibition, primary screen, TEAD-YAP interaction inhibitor project, luminescence, HEK-TIYL cells; TEAD-Gal4/YAP UAS-luciferase luminescence; inhibition, % at 9.12 µM; 640,000 tested, 1.4% active; in the data active = inhibition above about 32%
MITF primary: MITF inhibitors, primary screen, biochemical, AlphaScreen, human. Microphthalmia-associated transcription factor (Homo sapiens), O75030. AlphaScreen MITF homodimerization, bead proximity signal. inhibition, % at 2.6 µM. 650,000 tested, 0.91% active; in the data active = inhibition above about 50%
MITF confirm: MITF inhibitors, retest of hits, confirmation, biochemical, AlphaScreen, triplicate. inhibition, % at 2.6 µM. shares compounds with MITF primary. 4,700 tested, 16% active. AlphaScreen MITF homodimerization, biotin/His-MITF beads;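 active = inhibition above a cutoff derived from the DMSO control wells, cut at about 28% in these data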;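 note: inhibitors lower the bead chemiluminescence by keeping MITF from dimerizing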
AS interf DR: AlphaScreen optical interference compounds, dose response, counter-screen, biochemical, HTS; shares compounds with MITF primary; AlphaScreen optical interference counterscreen, cell-free; IC50, µM; 480 tested, 6% active; call rule not given here
AS interf ctr: AlphaScreen optical interference compounds, counter-screen for MITF inhibitor project, biochemical, triplicate. shares compounds with MITF primary. LysRS AlphaScreen counterscreen, signal interference. inhibition, % at 2.6 µM. 4,700 tested, 7.6% active. AID 1259376, 2018;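 active = inhibition above a cutoff derived from the DMSO control wells, cut at about 30% in these data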
Of the large screens only hits and unclear results are named; the others gave an inactive call (follow-up assays come after a bar, where shown). Shown are actives, neighbours in structure and some others; about 3.5% of the full set was active somewhere.

CCN1CCN(CC(=O)N(C)c2ccccc2)CC1	MITF primary 67 | MITF confirm inactive | AS interf ctr inactive
Cc1c(C(=O)N/N=C/c2ccc(F)cc2)nnn1-c1nonc1N	none
COc1ccc2c(c1)C(c1cccs1)=NNC(c1ccncc1)=N2	none
C/C(=N\Nc1ccc(S(=O)(=O)O)cc1)c1cccc(Br)c1	MITF primary 56 | MITF confirm 38 | AS interf DR inactive | AS interf ctr inactive
CN(Cc1ccco1)S(=O)(=O)c1ccc2[nH]cc(C(=O)O)c(=O)c2c1	MITF primary 54 | MITF confirm 30 | AS interf DR inactive | AS interf ctr inactive
COC(=O)C1=C(C)NC2=C(C(=O)CC(c3ccc(OC)c(OC)c3)C2)C1c1ccc(Br)cc1 (configuration not stated)	none
COC(=O)c1ccc(NC(=O)c2ccc(C)cc2Cl)cc1	none
Cc1cccc2nc(CN3CCN(c4ccc(F)cc4)CC3)cn12	MITF primary 72 | MITF confirm inactive | AS interf ctr inactive
CC1=C(C(=O)OC2CCCCC2)C(c2ccc(OCc3ccccc3)cc2)NC(=O)N1 (configuration not stated)	MITF primary 54.9 | MITF confirm inactive | AS interf ctr inactive
COc1ccc(OC)c(CN2CCN(C3CCC(C)CC3)CC2)c1 (configuration not stated)	MITF primary 57.1 | MITF confirm inactive | AS interf ctr inactive
COc1ccc2c(=O)c(-c3ccccc3)coc2c1	none
O=C(O)c1cc(-n2cccc2)ccc1Cl	MITF primary 78.7 | MITF confirm 64.1 | AS interf DR inactive | AS interf ctr inactive
Cc1cccc(CCNc2c(-c3ccccc3)c(=O)c2=O)c1	none
CCc1nnc(NC(=O)CSc2nc(N)nc(SC)c2C#N)s1	none
CC1Cc2ccccc2N1C(=O)CN1CCCN(CC(=O)N2c3ccccc3CC2C)CC1 (configuration not stated)	MITF primary 62 | MITF confirm inactive | AS interf ctr inactive
O=C(Nc1ccc(F)cc1)Nc1nnc(-c2cccc([N+](=O)[O-])c2)s1	none
Cc1ccc(OCC(=O)NNC(=O)COc2ccc(Br)cc2C)c(C)c1	none
CN(C)CCCNc1ncnc2sc3c(c12)CCC3	MITF primary 79 | MITF confirm inactive | AS interf ctr 30
O=c1[nH]c2ccc(Nc3nc4ccccc4n4cnnc34)cc2[nH]1	none
Cc1cc(C)nc(NS(=O)(=O)c2ccc(NCc3cc(Cl)ccc3O)cc2)n1	none
CC(C)(C)c1ccc(Cn2nccc2N)cc1	none
CCNC(=O)/C(C#N)=C/c1ccc(Cl)c(Cl)c1	MITF primary 53 | MITF confirm inactive | AS interf ctr inactive
O=C(Cn1cccn1)N1CCCC(COc2ccc(CN3CCOCC3)cc2)C1 (configuration not stated)	none
CCN(CC(=O)Nc1cccc(OC)c1)Cc1cc(=O)oc2cc(NC(C)=O)ccc12	MITF primary 54 | MITF confirm inactive | AS interf ctr inactive
Cc1ccc(C)n1C(Cc1c[nH]c2ccccc12)C(=O)O (configuration not stated)	MITF primary 87.4 | MITF confirm 72.6 | AS interf DR inactive | AS interf ctr inactive
CCCc1cc(=O)[nH]c2nnc(SCC(=O)Nc3ccc(F)cc3)n12	none
COc1ccc(CN(C)CCc2ccccn2)c(OC)c1OC	MITF primary 58 | MITF confirm inactive | AS interf ctr inactive
O=C(CSCc1ccccc1)N1CCC(Cn2cnc3ccccc32)CC1	MITF primary 67 | MITF confirm inactive | AS interf ctr inactive
COc1cc(C(=S)N2CCCCC2)ccc1OC(=O)c1cccc([N+](=O)[O-])c1	none
